Inconclusive results are not listed. The source made the active and inactive calls. Rule for the calls: active = hit-call score of the fitted dose curve at least 0.9, where 1 is the maximum; inconclusive = response in the unintended direction; inactive = score below 0.9.

Chain of Cellular tumor antigen p53 (Homo sapiens) (P04637 whole entry, looked up): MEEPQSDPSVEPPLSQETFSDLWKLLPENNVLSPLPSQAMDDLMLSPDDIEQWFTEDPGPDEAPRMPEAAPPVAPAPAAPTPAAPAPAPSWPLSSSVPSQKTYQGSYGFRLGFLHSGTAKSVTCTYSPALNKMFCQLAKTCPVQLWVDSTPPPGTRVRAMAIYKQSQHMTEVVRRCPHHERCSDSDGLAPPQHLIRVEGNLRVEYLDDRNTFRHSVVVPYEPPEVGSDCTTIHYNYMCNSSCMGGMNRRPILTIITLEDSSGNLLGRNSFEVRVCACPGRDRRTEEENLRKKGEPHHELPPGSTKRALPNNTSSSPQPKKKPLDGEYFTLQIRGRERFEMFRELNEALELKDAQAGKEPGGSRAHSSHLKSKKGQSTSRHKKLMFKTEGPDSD

For one assay, the target named is Cellular tumor antigen p53 (Homo sapiens) (UniProt P04637). Nature of the assay: TOX21_p53_BLA_p3_ratio: Tox21 HCT-116 p53 Agonism Beta-lactamase Assay, Ratio, Phase 3 (AID 2283596). In outline:
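HCT116 p53-bla cells (4000/well) given compound in DMSO (217-fold dilution) after 5 h, incubated 16 h at 37C. CCF4-AM substrate 2 h at room temperature; 460/530 nm emission ratio, gain fitted against DMSO.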
As to `Fc1ccc(C(OCCN2CCN(CCCc3ccccc3)CC2)c2ccc(F)cc2)cc1`, the AC50 was 24.9 µM (active). With `CCCCc1c(C)nc(NCC)[nH]c1=O`, the outcome was inactive. The same measure, in the same setting: for `NNC(=O)c1ccccc1` the value was “inactive”; for `CC(C)c1ccc(NC(=O)N(C)C)cc1`, “inactive”.

Consider `C[C@@H]1O[C@@H](O[C@@H]2C=C3CC[C@@H]4[C@H](CC[C@]5(C)[C@@H](c6ccc(=O)oc6)CC[C@]45O)[C@@]3(C)CC2)[C@H](O)[C@H](O)[C@H]1O`, for which the outcome was inactive.

As for `CC(C)C[C@H]1C(=O)N2CCC[C@H]2[C@]2(O)O[C@](NC(=O)[C@@H]3C[C@@H]4c5cccc6[nH]cc(c56)C[C@H]4N(C)C3)(C(C)C)C(=O)N12`, the outcome was inactive. Still for that read-out and setting: for `N#CC(C#N)=C(C#N)C#N` the value was “inactive”. Regarding `Cc1nnc2n1-c1sc(CCC(=O)N3CCOCC3)cc1C(c1ccccc1Cl)=NC2`, the outcome was inactive. As for `C[C@H]1CC[C@]2(NC1)O[C@H]1C[C@H]3[C@@H]4CC[C@H]5C[C@@H](O)CC[C@]5(C)[C@H]4CC[C@]3(C)[C@H]1[C@@H]2C`, the result was inactive.

As for `N#C/C(N)=C(/N)C#N`, the result was inactive. The same measure, in the same setting: for `CNC(C)Cc1ccccc1OC` (stereo not drawn) the value was “inactive”; for `NC(=O)CS(=O)C(c1ccccc1)c1ccccc1` (stereo not drawn), “inactive”.

As for `COc1ccc(OC)c([C@@H](O)[C@H](C)N)c1`, the outcome was inactive. Still for that read-out and setting: for `CCCN(CC1CC1)c1c([N+](=O)[O-])cc(C(F)(F)F)cc1[N+](=O)[O-]` the value was “inactive”. The same measure, in the same setting: for `CC1(C)C(/C=C(\Cl)C(F)(F)F)C1C(=O)OC(C#N)c1cccc(Oc2ccccc2)c1` (stereo not drawn) the value was “inactive”.

With `ClCc1ccccc1`, the outcome was inactive. For the compound `CC1NCCOC1c1ccccc1` (stereo not drawn), the result was inactive.

As for `CC(Cc1ccccc1)NCc1ccccc1Cl` (stereo not drawn), the outcome was inactive. As for `COC(C)(C)CCCC(C)C/C=C/C(C)=C/C(=O)OC(C)C` (stereo not drawn), the outcome was inactive.

Turning to `CCC1(c2ccccc2)C(=O)NC(=O)N(C(=O)c2ccccc2)C1=O` (stereo not drawn), the result was inactive. For the compound `S=C=NCCc1ccccc1`, the half-maximal activity concentration (AC50) was 59.3 µM (active).

As for `O=[N+]([O-])O[C@H]1CO[C@H]2[C@@H]1OC[C@H]2O[N+](=O)[O-]`, the outcome was inactive. The same measure, in the same setting: next, `Brc1ccc(Oc2cc(Br)c(Br)cc2Br)c(Br)c1`: “inactive”. With `c1ccc(C2(N3CCCC3)CCCCC2)cc1`, the AC50 is 43.9 µM (active). Consider `N#CCc1ccccc1`, for which the outcome was inactive. On the same count and under the same terms, for `O=C(N/N=C/c1ccc([N+](=O)[O-])o1)c1cc([N+](=O)[O-])cc([N+](=O)[O-])c1O` the value was “inactive”; for `O=C(OCCN1CCCCC1)C(O)(c1ccccc1)c1ccccc1`, “inactive”. On the same count and under the same terms, for `CO[C@H]1[C@@H](O)C[C@H](O[C@H]2[C@@H](O)C[C@H](O[C@H]3[C@@H](O)C[C@H](O[C@H]4CC[C@@]5(C)[C@H](CC[C@@H]6[C@@H]5C[C@@H](O)[C@]5(C)[C@@H](C7=CC(=O)OC7)CC[C@]65O)C4)O[C@@H]3C)O[C@@H]2C)O[C@@H]1C` the value was “inactive”. Still for that read-out and setting: next, `CCOS(C)(=O)=O`: “inactive”; `O=C(O)c1nn(Cc2ccc(Cl)cc2Cl)c2ccccc12`: “inactive”. Take `C=CC(C)=O`: the outcome was inactive.

With `O=CC=Cc1ccccc1`, the outcome was inactive. On the same count and under the same terms, for `COc1ccc2c(c1OC)C(=O)O[C@@H]2[C@H]1c2cc3c(cc2CCN1C)OCO3` the value was “inactive”. Regarding `CSCCCN=C=S`, the AC50 was 20.9 µM (active).

Test system in the next assay: not listed separately
Nature of the assay: TOX21_p53_BLA_p4_viability: Viability Assessment in the Tox21 HCT-116 p53 Agonism Beta-lactamase Assay, Phase 4 (AID 2283597).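 Note: hits lower the luminescence signal meaning cytotoxicity.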 In outline: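 Luminescent ATP readout (CellTiter-Glo, 30 min, room temperature) in the same wells as the p53 bla ratio. HCT116 cells were treated for 16 h at 37C with DMSO-dissolved compounds.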
As to `Fc1ccc(C(OCCN2CCN(CCCc3ccccc3)CC2)c2ccc(F)cc2)cc1`, the concentration at half-maximal activity (AC50) was 25.1 µM (active). The same measure, in the same setting: for `C[C@@H](Cc1ccccc1)NCCC(c1ccccc1)c1ccccc1` the value was 12.5 µM (active). In the case of `CC(=O)CCC(C)=O`, the compound was classed as inactive. Same read-out and setting: next, `CCCCc1c(C)nc(NCC)[nH]c1=O`: “inactive”. For `CC(C)c1ccc(NC(=O)N(C)C)cc1`, the result was inactive.

In the case of `C[C@@H]1O[C@@H](O[C@@H]2C=C3CC[C@@H]4[C@H](CC[C@]5(C)[C@@H](c6ccc(=O)oc6)CC[C@]45O)[C@@]3(C)CC2)[C@H](O)[C@H](O)[C@H]1O`, the concentration at half-maximal activity (AC50) was 0.0123 µM (active).

Consider `CC(C)C[C@H]1C(=O)N2CCC[C@H]2[C@]2(O)O[C@](NC(=O)[C@@H]3C[C@@H]4c5cccc6[nH]cc(c56)C[C@H]4N(C)C3)(C(C)C)C(=O)N12`, for which the compound was called inactive. Still for that read-out and setting: next, `Cc1nnc2n1-c1sc(CCC(=O)N3CCOCC3)cc1C(c1ccccc1Cl)=NC2`: “inactive”; `C[C@H]1CC[C@]2(NC1)O[C@H]1C[C@H]3[C@@H]4CC[C@H]5C[C@@H](O)CC[C@]5(C)[C@H]4CC[C@]3(C)[C@H]1[C@@H]2C`: “inactive”. For the compound `CNC(C)Cc1ccccc1OC` (stereo not drawn), the result was inactive. On the same count and under the same terms, for `CCCN(CC1CC1)c1c([N+](=O)[O-])cc(C(F)(F)F)cc1[N+](=O)[O-]` the value was “inactive”; for `CC1(C)C(/C=C(\Cl)C(F)(F)F)C1C(=O)OC(C#N)c1cccc(Oc2ccccc2)c1` (stereo not drawn), “inactive”; for `ClCc1ccccc1`, “inactive”. For `CC(Cc1ccccc1)NCc1ccccc1Cl` (stereo not drawn), the outcome was inactive. On the same count and under the same terms, next, `COC(C)(C)CCCC(C)C/C=C/C(C)=C/C(=O)OC(C)C` (stereo not drawn): “inactive”; `CCC1(c2ccccc2)C(=O)NC(=O)N(C(=O)c2ccccc2)C1=O` (stereo not drawn): “inactive”; `Brc1ccc(Oc2cc(Br)c(Br)cc2Br)c(Br)c1`: “inactive”. On the same count and under the same terms, next, `c1ccc(C2(N3CCCC3)CCCCC2)cc1`: “inactive”. Same read-out and setting: for `N#CCc1ccccc1` the value was “inactive”. With `F/C(COc1ccc2c(c1)[nH]c1ccccc12)=C1/CN2CCC1CC2`, the half-maximal activity concentration (AC50) was 27.3 µM (active). Still for that read-out and setting: next, `O=C(CCl)C(Cl)Cl`: 6.25 µM (active). Consider `O=C(N/N=C/c1ccc([N+](=O)[O-])o1)c1cc([N+](=O)[O-])cc([N+](=O)[O-])c1O`, for which the AC50 is 23 µM (active). Still for that read-out and setting: for `CO[C@H]1[C@@H](O)C[C@H](O[C@H]2[C@@H](O)C[C@H](O[C@H]3[C@@H](O)C[C@H](O[C@H]4CC[C@@]5(C)[C@H](CC[C@@H]6[C@@H]5C[C@@H](O)[C@]5(C)[C@@H](C7=CC(=O)OC7)CC[C@]65O)C4)O[C@@H]3C)O[C@@H]2C)O[C@@H]1C` the value was 0.0984 µM (active).

With `CCOS(C)(=O)=O`, the call was inactive.

In the case of `O=C(O)c1nn(Cc2ccc(Cl)cc2Cl)c2ccccc12`, the compound was called inactive.

Consider `C=CC(C)=O`, for which the result was inactive.

For the compound `O=CC=Cc1ccccc1`, the result was inactive. For `CC(=O)O[C@H]1C[C@H](O[C@H]2[C@@H](O)C[C@H](O[C@H]3[C@@H](O)C[C@H](OC4CC[C@@]5(C)[C@H](CC[C@@H]6[C@@H]5CC[C@]5(C)[C@@H](C7=CC(=O)OC7)CC[C@]65O)C4)O[C@@H]3C)O[C@@H]2C)O[C@H](C)[C@H]1O[C@@H]1O[C@H](CO)[C@@H](O)[C@H](O)[C@H]1O` (stereo partly drawn), the concentration at half-maximal activity (AC50) was 0.137 µM (active). Consider `C[C@]12CC[C@H]3[C@@H](CCC4=CC(=O)CC[C@@]43C)[C@@H]1CC[C@@H]2OC(=O)CCc1ccccc1`, for which the compound was classed as inactive.

(Values after PubChem BioAssay (EPA / NIEHS).)
